Measurements: PubChem BioAssay (NCATS)
Inconclusive results are not listed. Active and inactive are the calls of the source. Calls come from the whole dose curve; as a rule, active = well fitted cell-killing curve with a large enough effect; inconclusive = small, poorly fitted or top-dose-only effect, or effect the other way; inactive = flat fitted curve, though single readings scatter.

What was measured:
Assay in all cases: Primary qHTS to identify gynecologic anti-cancer compounds using libraries of approved drugs and bioactive compounds (AID 1345084); note: nearly all actives have a fitted effect of over 55% in size
CAOV3 = details: Gynecologic cancer cell panel viability, ATPlite luminescence, 48 h; series mostly up to 57.5 µM
Outline: (§1)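 Cytotoxicity screen measuring ATP content by luciferase luminescence. Each compound is applied at five concentrations for 48 h at 37 C with 5% CO2.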

CASKI = details: Gynecologic cancer cell panel viability, ATPlite luminescence, 48 h; series mostly up to 57.5 µM
Outline: as §1

Es-2 = details: Gynecologic cancer cell panel viability, ATPlite luminescence, 48 h; series mostly up to 57.5 µM
Outline: as §1

HeLa = details: Gynecologic cancer cell panel viability, ATPlite luminescence, 48 h; series mostly up to 57.5 µM
Outline: as §1

Hek293T = details: Gynecologic cancer cell panel viability, ATPlite luminescence, 48 h, control line for the selectivity index; series mostly up to 57.5 µM
Outline: as §1

JEG-3 = details: Gynecologic cancer cell panel viability, ATPlite luminescence, 48 h; series mostly up to 57.5 µM
Outline: as §1

OV90 = details: Gynecologic cancer cell panel viability, ATPlite luminescence, 48 h; series mostly up to 57.5 µM
Outline: as §1

PA-1 = details: Gynecologic cancer cell panel viability, ATPlite luminescence, 48 h; series mostly up to 57.5 µM
Outline: as §1

SKOV3 = details: Gynecologic cancer cell panel viability, ATPlite luminescence, 48 h; series mostly up to 57.5 µM
Outline: as §1

Tov-21-G = details: Gynecologic cancer cell panel viability, ATPlite luminescence, 48 h; series mostly up to 57.5 µM
Outline: as §1

Tov112D = details: Gynecologic cancer cell panel viability, ATPlite luminescence, 48 h; series mostly up to 57.5 µM
Outline: as §1
% is set by controls: 0 for no effect and ±100 for the full control effect.

COc1cc(-c2cccc(O)c2)cc2c1OCO2
inactive: Potency (CAOV3) | Potency (CASKI) | Potency (Es-2) | Potency (HeLa) | Potency (Hek293T) | Potency (JEG-3) | Potency (OV90) | Potency (PA-1) | Potency (SKOV3) | Potency (Tov-21-G) | Potency (Tov112D)

C[C@@H]1C(=O)O[C@H]2[C@H]1CC[C@@]1(C)C(=O)C=C[C@](C)(O)[C@H]21
inactive: Potency (CAOV3) | Potency (CASKI) | Potency (Es-2) | Potency (HeLa) | Potency (Hek293T) | Potency (JEG-3) | Potency (OV90) | Potency (PA-1) | Potency (SKOV3) | Potency (Tov-21-G) | Potency (Tov112D)

N[C@@H](CC(=O)N1CCn2c(nnc2C(F)(F)F)C1)Cc1[nH]nc2c(F)c(F)ccc12
inactive: Potency (CAOV3) | Potency (CASKI) | Potency (Es-2) | Potency (HeLa) | Potency (Hek293T) | Potency (JEG-3) | Potency (OV90) | Potency (PA-1) | Potency (SKOV3) | Potency (Tov-21-G) | Potency (Tov112D)

C=C1CC2C3(C)C(OC(C)=O)CC(=O)OC(C)(C)C3C(O)C(OC(C)=O)C2(C)C2C(=O)OC(C)C(=O)C12C (stereo not given)
inactive: Potency (CAOV3) | Potency (CASKI) | Potency (Es-2) | Potency (HeLa) | Potency (Hek293T) | Potency (JEG-3) | Potency (OV90) | Potency (PA-1) | Potency (SKOV3) | Potency (Tov-21-G) | Potency (Tov112D)

c1ccc(C(OC2CCN(CCCc3nn[nH]n3)CC2)c2ccccc2)cc1
inactive: Potency (CAOV3) | Potency (CASKI) | Potency (Es-2) | Potency (HeLa) | Potency (Hek293T) | Potency (JEG-3) | Potency (OV90) | Potency (PA-1) | Potency (SKOV3) | Potency (Tov-21-G) | Potency (Tov112D)

CC1(C)CCC2(C(=O)OC3OC(COC4OC(CO)C(O)C(O)C4O)C(O)C(O)C3O)CCC3(C)C(=CCC4C5(C)CCC(O)C(C)(C(=O)O)C5CCC43C)C2C1O (stereo not given)
inactive: activity change, negative = cytotoxicity (CAOV3) 3.42% [at 11.6 µM] | activity change, negative = cytotoxicity (CASKI) 3.04% [at 11.6 µM] | activity change, negative = cytotoxicity (Es-2) 4.39% [at 11.6 µM] | activity change, negative = cytotoxicity (HeLa) -15.3% [at 11.6 µM] | activity change, negative = cytotoxicity (Hek293T) 4.46% [at 11.6 µM] | activity change, negative = cytotoxicity (JEG-3) -2.36% [at 11.6 µM] | activity change, negative = cytotoxicity (OV90) 0.278% [at 11.6 µM] | activity change, negative = cytotoxicity (PA-1) -2.93% [at 11.6 µM] | activity change, negative = cytotoxicity (SKOV3) 21% [at 11.6 µM] | activity change, negative = cytotoxicity (Tov-21-G) 0.669% [at 11.6 µM] | activity change, negative = cytotoxicity (Tov112D) -1.2% [at 11.6 µM]

COc1cc(/C=C/C(=O)OC[C@H]2O[C@H](O[C@]3(CO)O[C@H](CO)[C@@H](O)[C@@H]3O)[C@H](O)[C@@H](O)[C@@H]2O)cc(OC)c1O
inactive: Potency (CAOV3) | Potency (CASKI) | Potency (Es-2) | Potency (HeLa) | Potency (Hek293T) | Potency (JEG-3) | Potency (OV90) | Potency (PA-1) | Potency (SKOV3) | Potency (Tov-21-G) | Potency (Tov112D)

C/C=C(\C)C(=O)OC[C@H]1O[C@H](O[C@H]2O[C@H](CO)[C@@H](OC(=O)/C(C)=C/C)[C@H](O)[C@H]2O[C@@H]2O[C@H](CO)[C@@H](O)[C@H](O)[C@H]2O)[C@H](O[C@@H]2O[C@H](CO)[C@@H](O)[C@H](O)[C@H]2O)[C@@H](O)[C@@H]1O
inactive: activity change, negative = cytotoxicity (CAOV3) 17% [at 11.6 µM] | activity change, negative = cytotoxicity (CASKI) 6.41% [at 11.6 µM] | activity change, negative = cytotoxicity (Es-2) 10.5% [at 11.6 µM] | activity change, negative = cytotoxicity (HeLa) 13.4% [at 11.6 µM] | activity change, negative = cytotoxicity (Hek293T) 8.94% [at 11.6 µM] | activity change, negative = cytotoxicity (JEG-3) 2.7% [at 11.6 µM] | activity change, negative = cytotoxicity (OV90) 8.14% [at 11.6 µM] | activity change, negative = cytotoxicity (PA-1) 33.8% [at 11.6 µM] | activity change, negative = cytotoxicity (SKOV3) 3.25% [at 11.6 µM] | activity change, negative = cytotoxicity (Tov-21-G) 22.3% [at 11.6 µM] | activity change, negative = cytotoxicity (Tov112D) 9.9% [at 11.6 µM]

CC1(O)CCC2C(C(=O)O)=COC(OC3OC(CO)C(O)C(O)C3OC(=O)/C=C/c3ccc(O)cc3)C21 (stereo not given)
inactive: Potency (CAOV3) | Potency (CASKI) | Potency (Es-2) | Potency (HeLa) | Potency (Hek293T) | Potency (JEG-3) | Potency (OV90) | Potency (PA-1) | Potency (SKOV3) | Potency (Tov-21-G) | Potency (Tov112D)

CCn1cc(C2=NOC(C(=O)Nc3c(C)n(C)n(-c4ccccc4)c3=O)C2)c(C)n1 (stereo not given)
inactive: Potency (CAOV3) | Potency (CASKI) | Potency (Es-2) | Potency (HeLa) | Potency (Hek293T) | Potency (JEG-3) | Potency (OV90) | Potency (PA-1) | Potency (SKOV3) | Potency (Tov-21-G) | Potency (Tov112D)

CC1CCC2(NC1)OC1C(=O)C3C4CCC5CC(O[C@@H]6O[C@H](CO)[C@@H](O)[C@H](O)[C@H]6O[C@@H]6O[C@@H](C)[C@H](O)[C@@H](O)[C@H]6O)CCC5(C)C4CCC3(C)C1C2C (stereo not given in full)
inactive: Potency (CAOV3) | Potency (CASKI) | Potency (Es-2) | Potency (HeLa) | Potency (Hek293T) | Potency (JEG-3) | Potency (OV90) | Potency (PA-1) | Potency (SKOV3) | Potency (Tov-21-G) | Potency (Tov112D)

CC1C/C=C/C=C\CCCCC(O)C/C=C/C(=O)O1 (stereo not given)
inactive: Potency (CAOV3) | Potency (CASKI) | Potency (Es-2) | Potency (HeLa) | Potency (Hek293T) | Potency (JEG-3) | Potency (OV90) | Potency (PA-1) | Potency (SKOV3) | Potency (Tov-21-G) | Potency (Tov112D)

CC(=O)O[C@@]1(C)C[C@@H](O)[C@]2(O)C=CO[C@@H](O[C@@H]3O[C@H](CO)[C@@H](O)[C@H](O)[C@H]3O)[C@@H]21
inactive: Potency (CAOV3) | Potency (CASKI) | Potency (Es-2) | Potency (HeLa) | Potency (Hek293T) | Potency (JEG-3) | Potency (OV90) | Potency (PA-1) | Potency (SKOV3) | Potency (Tov-21-G) | Potency (Tov112D)

Cc1c(CN(C)C(=O)/C=C/c2cnc3c(c2)CCC(=O)N3)oc2ccccc12
inactive: Potency (CAOV3) | Potency (CASKI) | Potency (Es-2) | Potency (HeLa) | Potency (Hek293T) | Potency (JEG-3) | Potency (OV90) | Potency (PA-1) | Potency (SKOV3) | Potency (Tov-21-G) | Potency (Tov112D)

Cc1cccc(-c2[nH]c(CNc3ccccc3F)nc2-c2ccc3ncnn3c2)n1
inactive: Potency (CAOV3) | Potency (CASKI) | Potency (Es-2) | Potency (HeLa) | Potency (Hek293T) | Potency (JEG-3) | Potency (OV90) | Potency (PA-1) | Potency (SKOV3) | Potency (Tov-21-G) | Potency (Tov112D)
